Measured values as given in PubChem BioAssay (EPA / NIEHS).
Results filed as inconclusive are left out. The source made the active and inactive calls. How the source made its calls, unless noted: active means hit-call score of the fitted dose curve at least 0.9, where 1 is the maximum; inconclusive means response in the unintended direction; inactive means score below 0.9.

Key:
[1] = molecular target: Retinoic acid receptor RXR-alpha (Homo sapiens) (UniProt P19793); experiment: ATG_RXRa_TRANS: Attagene TRANS-FACTORIAL HepG2 Assay for human Retinoid X Receptor alpha (RXRa) (AID 2283012)
Procedure, shortened: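 Measures exogenous chimeric NR-GAL4 activity in transfected HepG2 liver cells after 24 h of dosing. Induced reporter mRNA was detected by RT-PCR with capillary electrophoresis, and gain of signal was analysed against DMSO.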

[2] = molecular target: human Vitamin D Receptor (VDR), VDR (gene 7421) (UniProt P11473); experiment: ATG_VDR_TRANS: Attagene TRANS-FACTORIAL HepG2 Assay for human Vitamin D Receptor (VDR) (AID 2283022)
Procedure, shortened: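 Multiplexed TRANS reporter in HepG2; 24 h treatment; reporter mRNA by RT-PCR plus capillary electrophoresis; upregulation scored relative to DMSO.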

[3] = molecular target: human Thyroid Receptor alpha (THRa1), THRA (gene 7067) (UniProt P10827); experiment: ATG_THRa1_TRANS: Attagene TRANS-FACTORIAL HepG2 Assay for human Thyroid Receptor alpha (THRa1) (AID 2283014)
Procedure, shortened: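 Measured here is mRNA from a GAL4-UAS reporter in transfected HepG2 cells carrying a Gal4-fused receptor, 24 h post-dose. DMSO served as negative control and baseline.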

[4] = read-out: E-selectin (Homo sapiens) (UniProt P16581); experiment: BSK_3C_Eselectin: BioMAP Diversity Plus: 3C Assay for Eselectin Biomarker Activity (AID 2283015; active means hit-call score of the fitted dose curve at least 0.9, where 1 is the maximum; inactive means score below 0.9;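 further: cell surface E-selectin protein quantified by ELISA 24 h after dosing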); settings: primary human endothelial cells (HUVEC); actives raise or lower the signal
Procedure, shortened: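 Endpoint derived by bidirectional fitting against DMSO vehicle; signal is ELISA-detected E-selectin from primary HUVEC at 24 h post-dosing, with parallel SRB staining (0.1% SRB, 560 nm) flagging cytotoxicity.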

[5] = read-out: Interleukin-1 alpha (IL1a), IL1A (gene 3552); experiment: BSK_BE3C_IL1a: BioMAP Diversity Plus: BE3C Assay for Interleukin-1 alpha (IL1a) Biomarker Activity (AID 2283016; active means hit-call score of the fitted dose curve at least 0.9, where 1 is the maximum; inactive means score below 0.9); settings: primary human bronchial epithelial cells; actives raise or lower the signal
Procedure, shortened: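 Signal from IL-1a ELISA, taken 24 h after chemical dosing of human bronchial epithelial cells, is compared with DMSO as baseline using bidirectional curve fitting.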

[6] = read-out: Monocyte Chemoattractant Protein-1 (MCP1), CCL2 (gene 6347); experiment: BSK_3C_MCP1: BioMAP Diversity Plus: 3C Assay for Monocyte Chemoattractant Protein-1 (MCP1) Biomarker Activity (AID 2283017; active means hit-call score of the fitted dose curve at least 0.9, where 1 is the maximum; inactive means score below 0.9); settings: primary human endothelial cells (HUVEC); actives raise or lower the signal
Procedure, shortened: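 Using human vascular primary endothelium, researchers measured MCP-1 by ELISA 24 h after treatment, with DMSO serving as negative control for bidirectional fitting.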

[7] = read-out: Monocyte Chemoattractant Protein-1 (MCP1), CCL2 (gene 6347); experiment: BSK_4H_MCP1: BioMAP Diversity Plus: 4H Assay for Monocyte Chemoattractant Protein-1 (MCP1) Biomarker Activity (AID 2283018; active means hit-call score of the fitted dose curve at least 0.9, where 1 is the maximum; inactive means score below 0.9); settings: primary human endothelial cells (HUVEC); actives raise or lower the signal
Procedure, shortened: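 Endothelial cells from umbilical vein were treated with test chemical, then after 24 h MCP-1 levels were quantified by ELISA; endpoint values came from bidirectional fitting with DMSO as baseline of activity.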

[8] = read-out: Human Leukocyte Antigen - DR isotype (HLADR), HLA-DRA (gene 3122); experiment: BSK_3C_HLADR: BioMAP Diversity Plus: 3C Assay for Human Leukocyte Antigen - DR isotype (HLADR) Biomarker Activity (AID 2283019; active means hit-call score of the fitted dose curve at least 0.9, where 1 is the maximum; inactive means score below 0.9;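 further: ELISA of cell-surface HLA-DR on HUVEC 24 h after dosing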); settings: primary human endothelial cells (HUVEC); actives raise or lower the signal
Procedure, shortened: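 Compound added to primary HUVEC cultures, 24 h incubation, then HLA-DR determined by ELISA; endpoint derived by bidirectional fitting relative to DMSO negative control.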

[9] = read-out: Interleukin-8 (IL8), CXCL8 (gene 3576); experiment: BSK_3C_IL8: BioMAP Diversity Plus: 3C Assay for Interleukin-8 (IL8) Biomarker Activity (AID 2283020; active means hit-call score of the fitted dose curve at least 0.9, where 1 is the maximum; inactive means score below 0.9); settings: primary human endothelial cells (HUVEC); actives raise or lower the signal
Procedure, shortened: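 Endothelial primary cells of human umbilical vein origin are dosed with chemical; after 24 h the IL-8 biomarker is measured by ELISA, and concentration–response is fitted in both directions versus DMSO.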

[10] = read-out: Monokine induced gamma interferon (MIG), CXCL9 (gene 4283); experiment: BSK_3C_MIG: BioMAP Diversity Plus: 3C Assay for Monokine induced gamma interferon (MIG) Biomarker Activity (AID 2283021; active means hit-call score of the fitted dose curve at least 0.9, where 1 is the maximum; inactive means score below 0.9); settings: primary human endothelial cells (HUVEC); actives raise or lower the signal
Procedure, shortened: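 Endothelial primary cells (human umbilical vein) are dosed with test chemical in the 3C system. MIG levels are measured by ELISA at 24 h and fitted in both directions relative to DMSO.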

[11] = BSK_3C_SRB: Viability Assessment in the BioMAP Diversity Plus: 3C Assay (AID 2283023; active means hit-call score of the fitted dose curve at least 0.9, where 1 is the maximum; inactive means score below 0.9;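 further: cells read 24 h after compound dosing; fitted both ways against DMSO so a hit may be signal rise or drop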); settings: primary human endothelial cells (HUVEC)
Procedure, shortened: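 Overt cytotoxicity is gauged in parallel confluent HUVEC cultures by SRB total-protein staining at the time of biomarker measurement, 24 h after dosing. Gain or loss of signal is fitted versus DMSO.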

[12] = read-out: Matrix Metallopeptidase 1 (MMP1), MMP1 (gene 4312); experiment: BSK_BE3C_MMP1: BioMAP Diversity Plus: BE3C Assay for Matrix Metallopeptidase 1 (MMP1) Biomarker Activity (AID 2283024; active means hit-call score of the fitted dose curve at least 0.9, where 1 is the maximum; inactive means score below 0.9); settings: primary human bronchial epithelial cells; actives raise or lower the signal
Procedure, shortened: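 MMP1 signal, measured by ELISA after a 24 h chemical exposure of human primary bronchial epithelial cells, is analysed with bidirectional fitting using DMSO as negative control.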

[13] = read-out: Pselectin, SELP (gene 6403); experiment: BSK_4H_Pselectin: BioMAP Diversity Plus: 4H Assay for Pselectin Biomarker Activity (AID 2283026; active means hit-call score of the fitted dose curve at least 0.9, where 1 is the maximum; inactive means score below 0.9); settings: primary human endothelial cells (HUVEC); actives raise or lower the signal
Procedure, shortened: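 Endothelial primary cells (human umbilical vein) are dosed, incubated 24 h, and assayed for surface P-selectin by ELISA; responses in either direction are fitted relative to the DMSO negative control.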

[14] = BSK_4H_SRB: Viability Assessment in the BioMAP Diversity Plus: 4H Assay (AID 2283027; active means hit-call score of the fitted dose curve at least 0.9, where 1 is the maximum; inactive means score below 0.9;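 further: cells exposed to compound for 24 h before staining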); settings: primary human endothelial cells (HUVEC)
Procedure, shortened: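 HUVEC, 24 h post-dose; 10% TCA fix, 0.1% SRB stain, A560 nm. Total protein = overt cytotoxicity, parallel to biomarker read. Bidirectional fit vs DMSO baseline.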

[15] = BSK_BE3C_SRB: Viability Assessment in the BioMAP Diversity Plus: BE3C Assay (AID 2283028; active means hit-call score of the fitted dose curve at least 0.9, where 1 is the maximum; inactive means score below 0.9); settings: primary human bronchial epithelial cells
Procedure, shortened: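 SRB total-protein staining (0.1%, after TCA fixation) of chemically dosed human bronchial epithelial primary cells at 24 h; DMSO serves as the negative control for bidirectional curve fitting.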

[16] = read-out: Thrombomodulin, THBD (gene 7056); experiment: BSK_3C_Thrombomodulin: BioMAP Diversity Plus: 3C Assay for Thrombomodulin Biomarker Activity (AID 2283029; active means hit-call score of the fitted dose curve at least 0.9, where 1 is the maximum; inactive means score below 0.9); settings: primary human endothelial cells (HUVEC); actives raise or lower the signal
Procedure, shortened: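 Endothelial cells from umbilical vein are dosed with test chemical and incubated 24 h. Thrombomodulin is then quantified by ELISA, with DMSO serving as negative control and activity baseline.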

[17] = read-out: Urokinase-type plasminogen activator receptor (uPAR), PLAUR (gene 5329); experiment: BSK_4H_uPAR: BioMAP Diversity Plus: 4H Assay for Urokinase-type plasminogen activator receptor (uPAR) Biomarker Activity (AID 2283030; active means hit-call score of the fitted dose curve at least 0.9, where 1 is the maximum; inactive means score below 0.9); settings: primary human endothelial cells (HUVEC); actives raise or lower the signal
Procedure, shortened: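 Endpoint derived via bidirectional curve fitting against DMSO baseline; readout was ELISA detection of uPAR on umbilical vein endothelial cells at 24 h post-treatment, with SRB-stained parallel cultures assessing cytotoxicity.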

[18] = read-out: Vascular endothelial growth factor receptor 2 (Homo sapiens) (UniProt P35968); experiment: BSK_4H_VEGFRII: BioMAP Diversity Plus: 4H Assay for Vascular endothelial growth factor receptor 2 (VEGFR2) Biomarker Activity (AID 2283031; active means hit-call score of the fitted dose curve at least 0.9, where 1 is the maximum; inactive means score below 0.9); settings: primary human endothelial cells (HUVEC); actives raise or lower the signal
Procedure, shortened: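 In this multiplexed HUVEC system, biomarker ELISA was performed after 24 h chemical exposure. Parallel SRB staining (TCA fixation, 560 nm) tracked cytotoxicity; DMSO served as baseline.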

[19] = molecular target: human Retinoid X Receptor beta (RXRb), RXRB (gene 6257) (UniProt P28702); experiment: ATG_RXRb_TRANS: Attagene TRANS-FACTORIAL HepG2 Assay for human Retinoid X Receptor beta (RXRb) (AID 2283013)
Procedure, shortened: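 Chimeric receptor-Gal4 activity was assessed in transiently transfected human HepG2 cells after 24 h exposure. Transcripts from GAL4-UAS reporters were quantified by fluorescent RT-PCR and capillary electrophoresis, with DMSO as negative control and baseline.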

human Vitamin D Receptor (VDR), VDR (gene 7421), sequence (P11473 whole entry, looked up): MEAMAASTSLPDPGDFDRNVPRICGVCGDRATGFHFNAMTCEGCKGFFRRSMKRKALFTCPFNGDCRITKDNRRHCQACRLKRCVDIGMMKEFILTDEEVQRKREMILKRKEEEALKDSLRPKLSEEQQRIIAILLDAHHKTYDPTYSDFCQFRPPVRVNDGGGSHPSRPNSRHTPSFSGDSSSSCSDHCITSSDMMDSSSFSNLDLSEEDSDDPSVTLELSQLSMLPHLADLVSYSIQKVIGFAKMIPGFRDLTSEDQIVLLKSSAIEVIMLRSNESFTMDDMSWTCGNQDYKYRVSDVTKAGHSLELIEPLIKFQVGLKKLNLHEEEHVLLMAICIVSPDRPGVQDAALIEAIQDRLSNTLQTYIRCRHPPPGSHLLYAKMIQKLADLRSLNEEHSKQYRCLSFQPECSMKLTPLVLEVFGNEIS
Retinoic acid receptor RXR-alpha (Homo sapiens), sequence (P19793 whole entry, looked up, the tested form may be a part): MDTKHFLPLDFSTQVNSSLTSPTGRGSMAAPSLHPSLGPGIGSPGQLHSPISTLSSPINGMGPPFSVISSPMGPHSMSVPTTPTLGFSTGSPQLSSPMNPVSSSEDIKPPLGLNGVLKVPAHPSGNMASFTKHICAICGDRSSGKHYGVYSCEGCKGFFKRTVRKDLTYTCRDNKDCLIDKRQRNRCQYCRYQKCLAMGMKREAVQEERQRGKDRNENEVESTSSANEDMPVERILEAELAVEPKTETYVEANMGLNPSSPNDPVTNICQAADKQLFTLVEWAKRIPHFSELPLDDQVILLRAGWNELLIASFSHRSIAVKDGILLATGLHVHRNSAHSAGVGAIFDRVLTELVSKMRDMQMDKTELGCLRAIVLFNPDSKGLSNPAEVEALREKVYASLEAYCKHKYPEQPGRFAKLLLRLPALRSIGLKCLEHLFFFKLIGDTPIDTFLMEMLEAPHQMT
human Thyroid Receptor alpha (THRa1), THRA (gene 7067), sequence (P10827 whole entry, looked up, the tested form may be a part): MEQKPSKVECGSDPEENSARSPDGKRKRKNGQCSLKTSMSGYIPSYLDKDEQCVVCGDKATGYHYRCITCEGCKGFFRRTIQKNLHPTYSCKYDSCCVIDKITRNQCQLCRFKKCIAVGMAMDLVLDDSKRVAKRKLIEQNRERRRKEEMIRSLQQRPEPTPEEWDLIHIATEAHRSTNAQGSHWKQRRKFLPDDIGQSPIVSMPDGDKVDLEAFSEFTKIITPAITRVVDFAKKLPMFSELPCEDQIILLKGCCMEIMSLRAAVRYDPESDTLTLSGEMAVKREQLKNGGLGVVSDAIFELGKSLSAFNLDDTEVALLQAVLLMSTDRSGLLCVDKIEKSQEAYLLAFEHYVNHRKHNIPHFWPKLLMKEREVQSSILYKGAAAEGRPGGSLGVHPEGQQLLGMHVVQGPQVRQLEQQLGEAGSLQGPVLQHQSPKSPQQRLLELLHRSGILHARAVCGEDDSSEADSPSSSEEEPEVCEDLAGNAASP
E-selectin (Homo sapiens), sequence (P16581 whole entry, looked up): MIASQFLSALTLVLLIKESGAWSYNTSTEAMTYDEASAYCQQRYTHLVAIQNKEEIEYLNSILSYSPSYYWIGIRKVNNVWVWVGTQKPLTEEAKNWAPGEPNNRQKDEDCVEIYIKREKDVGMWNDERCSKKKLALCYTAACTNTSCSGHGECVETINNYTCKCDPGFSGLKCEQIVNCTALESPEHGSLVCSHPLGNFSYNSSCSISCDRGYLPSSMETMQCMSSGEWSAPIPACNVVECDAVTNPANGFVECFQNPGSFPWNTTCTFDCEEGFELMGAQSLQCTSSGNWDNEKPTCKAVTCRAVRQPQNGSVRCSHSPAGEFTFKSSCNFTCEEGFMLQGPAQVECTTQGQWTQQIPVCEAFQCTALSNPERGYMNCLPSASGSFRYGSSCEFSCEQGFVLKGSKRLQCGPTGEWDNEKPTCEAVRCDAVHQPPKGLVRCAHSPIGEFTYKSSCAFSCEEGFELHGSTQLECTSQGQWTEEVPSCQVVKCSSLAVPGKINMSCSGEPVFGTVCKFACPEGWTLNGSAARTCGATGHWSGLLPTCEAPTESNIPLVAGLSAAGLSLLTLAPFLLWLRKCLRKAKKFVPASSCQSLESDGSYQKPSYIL
human Retinoid X Receptor beta (RXRb), RXRB (gene 6257), sequence (P28702 whole entry, looked up, the tested form may be a part): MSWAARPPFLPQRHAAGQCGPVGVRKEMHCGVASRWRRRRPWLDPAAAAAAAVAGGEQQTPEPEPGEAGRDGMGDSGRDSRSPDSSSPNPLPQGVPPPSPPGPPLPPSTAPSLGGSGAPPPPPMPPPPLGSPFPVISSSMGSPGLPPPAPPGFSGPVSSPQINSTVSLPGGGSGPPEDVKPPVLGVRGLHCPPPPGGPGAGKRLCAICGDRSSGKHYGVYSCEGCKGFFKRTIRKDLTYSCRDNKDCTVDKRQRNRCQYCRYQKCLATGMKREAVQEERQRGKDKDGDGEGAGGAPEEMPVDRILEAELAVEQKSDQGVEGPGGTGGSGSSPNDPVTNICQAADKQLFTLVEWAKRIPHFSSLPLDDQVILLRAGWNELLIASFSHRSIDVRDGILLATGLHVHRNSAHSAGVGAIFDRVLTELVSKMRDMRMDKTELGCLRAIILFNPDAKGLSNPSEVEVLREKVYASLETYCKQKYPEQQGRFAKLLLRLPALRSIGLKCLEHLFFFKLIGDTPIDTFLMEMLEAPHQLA

## CCCCCCCCC(C)=O
[1]
  outcome: inactive
[2]
  outcome: inactive

## CCCC=O
[1]
  outcome: inactive
[2]
  outcome: inactive

## FC(F)(F)C1(F)C(F)(F)C(F)(F)C(F)(F)C(F)(C(F)(F)F)C1(F)F (stereo not given)
[1]
  outcome: inactive
[2]
  outcome: inactive

## COC1=CC(=O)C[C@@H](C)[C@]12Oc1c(Cl)c(OC)cc(OC)c1C2=O
[1]
  outcome: inactive
[3]
  outcome: inactive
[4]
  outcome: inactive
[5]
  outcome: inactive
[6]
  outcome: inactive
[7]
  outcome: inactive
[8]
  outcome: inactive
[9]
  outcome: inactive
[10]
  outcome: inactive
[11]
  outcome: inactive
[12]
  outcome: inactive
[13]
  outcome: inactive
[14]
  outcome: inactive
[15]
  outcome: inactive
[16]
  outcome: inactive
[17]
  outcome: inactive
[18]
  outcome: inactive

## O=C(C=C(O)C(F)(F)F)C(F)(F)F
[1]
  outcome: inactive
[2]
  outcome: inactive

## Cc1ccc(C)c(S(=O)(=O)O)c1
[1]
  outcome: inactive
[3]
  outcome: inactive
[2]
  outcome: inactive

## FC(F)(F)C1(F)C(F)(F)C(F)(F)C(F)(F)C1(F)F
[1]
  outcome: inactive
[3]
  outcome: inactive
[2]
  outcome: inactive

## FC(F)(F)C(F)(F)C(F)(F)C(F)(F)I
[1]
  outcome: inactive
[2]
  outcome: inactive

## C=CC(F)(F)C(F)(F)C(F)(F)C(F)(F)F
[1]
  outcome: inactive
[2]
  outcome: inactive

## Nc1cc(Cl)c(-c2cc(Cl)c(N)cc2Cl)cc1Cl
[1]
  outcome: inactive
[3]
  outcome: inactive
[2]
  outcome: inactive

## CC1CCC(C(=O)O)CC1 (stereo not given)
[1]
  outcome: inactive
[3]
  outcome: inactive
[2]
  outcome: inactive

## CC(C)CCOCCC(C)C
[1]
  outcome: inactive
[2]
  outcome: inactive

## CC=O
[1]
  outcome: inactive
[3]
  outcome: inactive
[2]
  outcome: inactive

## COC(=O)C(F)(F)C(F)(F)C(F)(F)F
[1]
  outcome: inactive
[3]
  outcome: inactive
[2]
  outcome: inactive

## O=C(c1cc(O)c(O)c(O)c1)c1ccc(O)c(O)c1O
[1]
  outcome: inactive
[3]
  outcome: inactive
[2]
  outcome: inactive

## O=C(F)C(F)(F)C(F)(F)C(F)(F)C(=O)F
[1]
  outcome: inactive
[2]
  outcome: inactive

## Cc1ccccc1OCC(=O)O
[19]
  outcome: inactive

## CCCCCCCCCCCC[N+](C)(C)CCCCCCCCCCCC
[1]
  outcome: inactive
[3]
  outcome: inactive
[2]
  outcome: inactive

## O=S(=O)(c1ccc(OCc2ccccc2)cc1)c1ccccc1O
[1]
  outcome: inactive
[3]
  outcome: inactive
[2]
  outcome: inactive

## COC(O)c1ccccc1 (stereo not given)
[1]
  outcome: inactive
[3]
  outcome: inactive
[2]
  outcome: inactive

## C=CC(=O)OCCN(CC)CC
[1]
  outcome: inactive
[3]
  outcome: inactive
[2]
  outcome: inactive

## CCOC(=O)c1nc(C(Cl)(Cl)Cl)n(-c2ccc(Cl)cc2Cl)n1
[1]
  outcome: inactive
[3]
  AC50: 2110 nM (active)
[2]
  outcome: inactive

## Oc1c(Cl)ccc(Cl)c1Cl
[1]
  outcome: inactive
[2]
  outcome: inactive

## O=C(O)CN(CCCN(CC(=O)O)CC(=O)O)CC(=O)O
[1]
  outcome: inactive
[3]
  outcome: inactive
[2]
  outcome: inactive
